Measured values published in the supplement of paper PMC12282887.
± gives the standard deviation of the averaged measurements.

How the values were obtained:
Assay in all cases: promoter activity interaction Z-score (Lux/OD deviation from empty-vector control); higher = stronger promoter induction by the compound
[1] = tested on: E. coli BW25113 acrABp lux reporter
In short: (§1)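 E. coli BW25113 (wild type or marA, soxS or rob deletion) carrying low-copy luxCDABE promoter reporters grew in 40 µl LB Lennox in 384-well plates at 37°C. Each compound was tested at four 1:2 dilutions in biological duplicates. OD600 and luminescence were read every 30 min for 12 h. Areas were taken over 0–8 h (wild type) or 1–9 h (mutants), and wells below 10% of median growth area were removed. The score is the Z-transformed residual of growth-normalised luminescence fitted against the empty-vector control.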

[2] = tested on: E. coli BW25113 marRABp lux reporter
In short: as §1

[3] = tested on: E. coli BW25113 micFp lux reporter
In short: as §1

[4] = tested on: E. coli BW25113 ompFp lux reporter
In short: as §1

[5] = tested on: E. coli BW25113 robp lux reporter
In short: as §1

[6] = tested on: E. coli BW25113 soxSp lux reporter
In short: as §1

[7] = tested on: E. coli BW25113 tolCp lux reporter
In short: as §1

[8] = 17.4 µg/ml, genetic background: wild type
[9] = 17.4 µg/ml, genetic background: ΔmarA
[10] = 17.4 µg/ml, genetic background: Δrob
[11] = 17.4 µg/ml, genetic background: ΔsoxS
[12] = 34.9 µg/ml, genetic background: wild type
[13] = 34.9 µg/ml, genetic background: ΔmarA
[14] = 34.9 µg/ml, genetic background: Δrob
[15] = 34.9 µg/ml, genetic background: ΔsoxS
[16] = 69.8 µg/ml, genetic background: wild type
[17] = 69.8 µg/ml, genetic background: ΔmarA
[18] = 69.8 µg/ml, genetic background: Δrob
[19] = 69.8 µg/ml, genetic background: ΔsoxS
[20] = 139.6 µg/ml, genetic background: wild type
[21] = 139.6 µg/ml, genetic background: ΔmarA
[22] = 139.6 µg/ml, genetic background: Δrob
[23] = 139.6 µg/ml, genetic background: ΔsoxS

In the case of `Nc1ccn(C[C@@H](CO)OCP(=O)(O)O)c(=O)n1` [Cidofovir], the “promoter activity interaction Z-score” value [1, 8] is reported as -0.283 ± 0.054, the “promoter activity interaction Z-score” value [1, 9] is reported as 0.149 ± 0.3 and the “promoter activity interaction Z-score” value [1, 10] is reported as -0.0654 ± 0.1. For the same molecule, the “promoter activity interaction Z-score” value [1, 11] was -0.0538 ± 0.14, the “promoter activity interaction Z-score” value [1, 12] was 0.196 ± 0.13 and the “promoter activity interaction Z-score” value [1, 13] was -0.657 ± 0.64. For the same molecule, the “promoter activity interaction Z-score” value [1, 14] was 0.0446 ± 0.2, the “promoter activity interaction Z-score” value [1, 15] was 0.215 ± 0.4 and the “promoter activity interaction Z-score” value [1, 16] was 0.219 ± 0.079. The “promoter activity interaction Z-score” value [1, 17] was 0.553 ± 0.79, the “promoter activity interaction Z-score” value [1, 18] was -0.00642 ± 0.084 and the “promoter activity interaction Z-score” value [1, 19] was 0.0852 ± 0.5. The “promoter activity interaction Z-score” value [1, 20] was 0.22 ± 0.15, the “promoter activity interaction Z-score” value [1, 21] was -0.132 ± 0.17 and the “promoter activity interaction Z-score” value [1, 22] was 0.233 ± 0.03. For the same molecule, the “promoter activity interaction Z-score” value [1, 23] was 0.385 ± 0.26, the “promoter activity interaction Z-score” value [2, 8] was -0.0416 ± 0.17 and the “promoter activity interaction Z-score” value [2, 9] was -0.106 ± 0.11. For the same molecule, the “promoter activity interaction Z-score” value [2, 10] was -0.0241 ± 0.025, the “promoter activity interaction Z-score” value [2, 11] was 0.0975 ± 0.049 and the “promoter activity interaction Z-score” value [2, 12] was 0.263 ± 0.48. For the same molecule, the “promoter activity interaction Z-score” value [2, 13] was -0.336 ± 0.093, the “promoter activity interaction Z-score” value [2, 14] was 0.0475 ± 0.0048 and the “promoter activity interaction Z-score” value [2, 15] was -0.0388 ± 0.24. For the same molecule, the “promoter activity interaction Z-score” value [2, 16] was -0.235 ± 0.23, the “promoter activity interaction Z-score” value [2, 17] was -0.157 ± 0.23 and the “promoter activity interaction Z-score” value [2, 18] was -0.0863 ± 0.087. The “promoter activity interaction Z-score” value [2, 19] was 0.0268 ± 0.12, the “promoter activity interaction Z-score” value [2, 20] was 0.0629 ± 0.086 and the “promoter activity interaction Z-score” value [2, 21] was -0.277 ± 0.08. The “promoter activity interaction Z-score” value [2, 22] was 0.278 ± 0.14, the “promoter activity interaction Z-score” value [2, 23] was 0.18 ± 0.28 and the “promoter activity interaction Z-score” value [3, 8] was 0.0224 ± 0.19. The “promoter activity interaction Z-score” value [3, 9] was 0.0154 ± 0.092, the “promoter activity interaction Z-score” value [3, 10] was -0.0713 ± 0.17 and the “promoter activity interaction Z-score” value [3, 11] was 0.11 ± 0.48. For the same molecule, the “promoter activity interaction Z-score” value [3, 12] was -0.0338 ± 0.16, the “promoter activity interaction Z-score” value [3, 13] was -0.00819 ± 0.0042 and the “promoter activity interaction Z-score” value [3, 14] was -0.103 ± 0.19. For the same molecule, the “promoter activity interaction Z-score” value [3, 15] was -0.106 ± 0.1, the “promoter activity interaction Z-score” value [3, 16] was -0.121 ± 0.16 and the “promoter activity interaction Z-score” value [3, 17] was -0.0731 ± 0.046. For the same molecule, the “promoter activity interaction Z-score” value [3, 18] was -0.0746 ± 0.21, the “promoter activity interaction Z-score” value [3, 19] was -0.0778 ± 0.17 and the “promoter activity interaction Z-score” value [3, 20] was -0.297 ± 0.16. The “promoter activity interaction Z-score” value [3, 21] was -0.185 ± 0.15, the “promoter activity interaction Z-score” value [3, 22] was -0.00734 ± 0.29 and the “promoter activity interaction Z-score” value [3, 23] was -0.28 ± 0.054. For the same molecule, the “promoter activity interaction Z-score” value [4, 8] was -0.101 ± 0.21, the “promoter activity interaction Z-score” value [4, 9] was -0.0401 ± 0.19 and the “promoter activity interaction Z-score” value [4, 10] was -0.282 ± 0.46. For the same molecule, the “promoter activity interaction Z-score” value [4, 11] was 0.292 ± 0.4, the “promoter activity interaction Z-score” value [4, 12] was 0.3 ± 0.056 and the “promoter activity interaction Z-score” value [4, 13] was -0.163 ± 0.48. The “promoter activity interaction Z-score” value [4, 14] was 0.122 ± 0.34, the “promoter activity interaction Z-score” value [4, 15] was 0.493 ± 0.19 and the “promoter activity interaction Z-score” value [4, 16] was 0.00967 ± 0.29. For the same molecule, the “promoter activity interaction Z-score” value [4, 17] was -0.0743 ± 0.39, the “promoter activity interaction Z-score” value [4, 18] was -0.0183 ± 0.51 and the “promoter activity interaction Z-score” value [4, 19] was 0.835 ± 0.063. The “promoter activity interaction Z-score” value [4, 20] was 0.281 ± 0.35, the “promoter activity interaction Z-score” value [4, 21] was 0.0677 ± 0.43 and the “promoter activity interaction Z-score” value [4, 22] was 1.05 ± 0.56. The “promoter activity interaction Z-score” value [4, 23] was 0.354 ± 0.32, the “promoter activity interaction Z-score” value [5, 8] was 0.0479 ± 0.44 and the “promoter activity interaction Z-score” value [5, 9] was -0.325 ± 0.089. The “promoter activity interaction Z-score” value [5, 10] was -0.283 ± 0.23, the “promoter activity interaction Z-score” value [5, 11] was 0.755 ± 0.19 and the “promoter activity interaction Z-score” value [5, 12] was 0.8822 ± 0.0041. The “promoter activity interaction Z-score” value [5, 13] was -0.684 ± 0.34, the “promoter activity interaction Z-score” value [5, 14] was 0.316 ± 0.54 and the “promoter activity interaction Z-score” value [5, 15] was 0.739 ± 0.8. The “promoter activity interaction Z-score” value [5, 16] was -0.0584 ± 0.52, the “promoter activity interaction Z-score” value [5, 17] was -0.117 ± 0.21 and the “promoter activity interaction Z-score” value [5, 18] was 0.528 ± 1.2. For the same molecule, the “promoter activity interaction Z-score” value [5, 19] was 0.716 ± 0.15, the “promoter activity interaction Z-score” value [5, 20] was 0.0675 ± 0.18 and the “promoter activity interaction Z-score” value [5, 21] was -0.557 ± 0.22. The “promoter activity interaction Z-score” value [5, 22] was 0.839 ± 0.21, the “promoter activity interaction Z-score” value [5, 23] was 0.434 ± 0.44 and the “promoter activity interaction Z-score” value [6, 8] was 0.0175 ± 0.013. For the same molecule, the “promoter activity interaction Z-score” value [6, 9] was 0.0495 ± 0.085, the “promoter activity interaction Z-score” value [6, 10] was -0.108 ± 0.04 and the “promoter activity interaction Z-score” value [6, 11] was 0.122 ± 0.064. The “promoter activity interaction Z-score” value [6, 12] was -0.0402 ± 0.16, the “promoter activity interaction Z-score” value [6, 13] was 0.0487 ± 0.082 and the “promoter activity interaction Z-score” value [6, 14] was 0.0552 ± 0.025. The “promoter activity interaction Z-score” value [6, 15] was 0.246 ± 0.033, the “promoter activity interaction Z-score” value [6, 16] was -0.0559 ± 0.065 and the “promoter activity interaction Z-score” value [6, 17] was 0.167 ± 0.11. For the same molecule, the “promoter activity interaction Z-score” value [6, 18] was -0.0558 ± 0.063, the “promoter activity interaction Z-score” value [6, 19] was 0.254 ± 0.11 and the “promoter activity interaction Z-score” value [6, 20] was 0.021 ± 0.14. For the same molecule, the “promoter activity interaction Z-score” value [6, 21] was -0.0152 ± 0.023, the “promoter activity interaction Z-score” value [6, 22] was 0.0293 ± 0.054 and the “promoter activity interaction Z-score” value [6, 23] was -0.0927 ± 0.013. The “promoter activity interaction Z-score” value [7, 8] was 0.134 ± 0.031, the “promoter activity interaction Z-score” value [7, 9] was 0.258 ± 0.13 and the “promoter activity interaction Z-score” value [7, 10] was -0.735 ± 1.3. For the same molecule, the “promoter activity interaction Z-score” value [7, 11] was -0.0946 ± 0.53, the “promoter activity interaction Z-score” value [7, 12] was -0.218 ± 0.42 and the “promoter activity interaction Z-score” value [7, 13] was -0.677 ± 0.19. For the same molecule, the “promoter activity interaction Z-score” value [7, 14] was 0.0662 ± 0.039, the “promoter activity interaction Z-score” value [7, 15] was 1.55 ± 0.98 and the “promoter activity interaction Z-score” value [7, 16] was -0.434 ± 0.14. The “promoter activity interaction Z-score” value [7, 17] was -0.318 ± 0.84, the “promoter activity interaction Z-score” value [7, 18] was -0.696 ± 1 and the “promoter activity interaction Z-score” value [7, 19] was -0.168 ± 1. The “promoter activity interaction Z-score” value [7, 20] was -0.582 ± 0.18, the “promoter activity interaction Z-score” value [7, 21] was -0.123 ± 0.94 and the “promoter activity interaction Z-score” value [7, 22] was 0.23 ± 0.54. For the same molecule, the “promoter activity interaction Z-score” value [7, 23] was -0.453 ± 0.91.
